# According to PubChem BioAssay (NCATS):
# Where “and” joins values, the source holds several entries; their conditions need not be identical. Equal entries are not always repeated. Records with an inconclusive call do not appear. Calls of active or inactive are those of the source. The call rests on the fitted dose curve; in most records, active means well fitted curve in the direction sought with a large enough effect; inconclusive means small, poorly fitted or top-dose-only effect, or another doubt; inactive means no such curve, though single readings can be large; an effect the other way counts as inactive or inconclusive.
# Biological target: Cellular tumor antigen p53 (Homo sapiens) (UniProt P04637)
# Test: Primary qHTS for small molecule compounds that upregulate eGFP-tagged delta133p53alpha (in N-terminal) cells. (AID 2060322); further: nearly all actives have a fitted effect of over 75% in size; further: potency means the concentration at half of the fitted maximal effect;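 on activation: cells pre-induced with doxycycline then dosed without doxycycline; 0% = DMSO vehicle and 100% = reference activator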
# Settings: NCI-H358 eGFP-delta133p53alpha fluorescence, 24 h; activation: stronger effect = higher value
# Outline: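 NCI-H358 cells pre-induced 24 h with 10 ng/ml doxycycline for eGFP-delta133p53alpha, plated dox-free and exposed 24 h at 37C to titrated compounds. Fixed, Hoechst-stained; gated GFP peak intensity by laser scanning cytometry, normalized to DMSO (0%) and 57.5 uM 5-azacytidine (100%).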
# Chain of Cellular tumor antigen p53 (Homo sapiens) (P04637 whole entry, looked up): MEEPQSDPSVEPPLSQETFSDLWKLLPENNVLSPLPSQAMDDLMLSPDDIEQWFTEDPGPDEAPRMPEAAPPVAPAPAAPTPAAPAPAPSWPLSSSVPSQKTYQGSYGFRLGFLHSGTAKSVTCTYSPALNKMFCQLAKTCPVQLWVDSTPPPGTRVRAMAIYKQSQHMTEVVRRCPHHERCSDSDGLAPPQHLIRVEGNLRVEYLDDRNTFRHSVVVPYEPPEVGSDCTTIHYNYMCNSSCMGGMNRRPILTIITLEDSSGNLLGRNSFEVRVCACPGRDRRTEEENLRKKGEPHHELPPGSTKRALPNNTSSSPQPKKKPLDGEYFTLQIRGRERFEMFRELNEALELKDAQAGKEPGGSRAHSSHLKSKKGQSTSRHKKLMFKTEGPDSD
Structure (SMILES),activation,Potency
Nc1ccc(S(=O)(=O)Nc2nccs2)cc1,18.4% (inactive) and 0.333% (inactive),
O=C(CCCN1CCN(c2ccc(F)cc2)CC1)NC1c2ccccc2CSc2ccccc21 (stereo unspecified),-15% (inactive),
COc1cc(O)cc(/C=C/c2cccc(O)c2)c1,-8.93% (inactive),
C[C@H]1CC[C@H]2[C@@H](C=C[C@@](C)(O)[C@]2(C)C(=O)CCO)C1,-9.16% (inactive),
COC(=O)[C@@H](NC(=O)[C@H](CC(C)C)NC(=O)N(Cc1ccccc1)C[C@@H](O)[C@H](Cc1ccccc1)NC(=O)OC(C)(C)C)C(C)C,19.7% (inactive),
C=C1CCC2C(C)(C(=O)O)CC(O)CC2(C)C1CC/C(C)=C/C(=O)O (stereo unspecified),-9.92% (inactive),
C=C1CC[C@@H]2[C@](C)(CO)[C@H](O)CC[C@@]2(C)[C@@H]1C/C=C1/C(=O)OCC1O (stereo partly specified),,23.9 µM (active)
C[C@H]1CC(=O)Nc2cccc(-c3cnn(C(C)(C)C)c3)c2N1,-12.5% (inactive),
C[C@@H]1O[C@@H](O[C@H]2[C@H](OC(=O)[C@]34CCC(C)(C)C[C@H]3C3=CCC5[C@@]6(C)C[C@H](O)[C@H](O[C@@H]7O[C@H](CO)[C@@H](O)[C@H](O)[C@H]7O)[C@@](C)(CO)C6[C@H](O)C[C@@]5(C)[C@]3(C)CC4)OC[C@H](O)[C@@H]2O)[C@H](O)[C@H](O)[C@H]1O[C@@H]1OC[C@@H](O)[C@H](O[C@@H]2OC[C@](O)(CO)[C@H]2O)[C@H]1O (stereo partly specified),5.36% (inactive),
CC1(C)CC[C@]2(C(=O)O)CC[C@]3(C)C(=CCC4[C@@]5(C)CC[C@H](O)C(C)(C)C5CC[C@]43C)C2C1 (stereo partly specified),-0.763% (inactive),
C=C(C)[C@@H]1CC[C@]2(C)CC[C@]3(C)C(CCC4[C@@]5(C)CC[C@H](O)C(C)(C)C5CC[C@]43C)C12 (stereo partly specified),-19.6% (inactive),
CO[C@H]1C[C@@H]2CC[C@@H](C)[C@@](O)(O2)C(=O)C(=O)N2CCCC[C@H]2C(=O)O[C@H]([C@H](C)C[C@H]2CC[C@@H](OP(C)(C)=O)[C@H](OC)C2)CC(=O)[C@H](C)/C=C(\C)[C@@H](O)[C@@H](OC)C(=O)[C@H](C)C[C@H](C)/C=C/C=C/C=C/1C,11% (inactive),
C=C1CCC2C(C)(C)CCC[C@]2(C)[C@H]1C/C=C(\CO)C(=O)C(=O)O (stereo partly specified),-6.87% (inactive),
C=C1C(=O)OC2C=C(C)CC/C=C(\CO)CC(O)C12 (stereo unspecified),9.92% (inactive),
CC[C@H](C)/C=C(C)/C=C/C1=CC2=CC(=O)[C@]3(C)OC(=O)[C@@H](C(C)=O)[C@@H]3C2=CO1,,18.6 µM (active)
CC(C)C[C@H](CC(=O)NO)C(=O)N[C@@H](Cc1ccc2ccccc2c1)C(=O)N[C@@H](C)C(=O)NCCN,-11.7% (inactive),

# Biological target: Aldehyde dehydrogenase, mitochondrial (Homo sapiens) (UniProt P05091)
# Test: qHTS for Inhibitors of the Aldehyde Dehydrogenase Family (ALDH2) Primary screen (AID 2061308);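 further: plate controls were vehicle for no effect and reference inhibitor for full effect; nearly all actives have a fitted effect of over 55% in size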
# Settings: ALDH2 enzyme inhibition qHTS, 1536-well; series mostly up to 56 µM; activity change, negative = inhibition: at the top concentration
row,Structure (SMILES),"activity change, negative = inhibition"
1,CC1=CCC(C(C)(C)O[C@@H]2O[C@H](CO[C@@H]3O[C@@H](C)[C@H](O)[C@@H](O)[C@H]3O)[C@@H](O)[C@H](O)[C@H]2O)CC1 (stereo partly specified),-4.36% [at 28 µM] (inactive)
2,C/C=C(\C)C(=O)O[C@H]1[C@@H](O[C@]2(COC(=O)CC(C)C)O[C@H](COC(=O)C(C)C)[C@@H](OC(C)=O)[C@@H]2O)O[C@H](COC(C)=O)[C@@H](O)[C@@H]1O,7.77% [at 16.9 µM] (inactive)
3,CC1CCC23COC(=O)C2=CC(O)CC3C1(C)CCc1ccoc1 (stereo unspecified),9.82% (inactive)
4,CC1=C2C=C(CO)C(CO)CCC2(C)CCC1=O (stereo unspecified),-3.71% (inactive)
5,C[C@H](NC(=O)CCc1nc2ccccc2c(=O)[nH]1)c1ccccc1,7.52% (inactive)
6,NCCCNc1ccc(Nc2nccc(Nc3cc(C4CC4)[nH]n3)n2)cc1,3.42% (inactive)
7,COC1=CC(=O)C=C(C)C12Oc1c(Cl)c(OC)cc(OC)c1C2=O (stereo unspecified),-5.97% (inactive)
8,Cc1ccn(-c2cc(Cl)ccc2[C@@H](Oc2cc(-c3ccc(C[C@H](N)C(=O)O)cc3)nc(N)n2)C(F)(F)F)n1,-2.74% (inactive)
9,C=C(CCO)C(=O)OCC1OCC(OC(=O)C(=C)CCO[C@@H]2O[C@H](COC(=O)C(=C)CCO[C@@H]3O[C@H](CO)[C@@H](O)[C@H](O)[C@H]3O)[C@@H](O)[C@H](O)[C@H]2O)C(O)C1O (stereo partly specified),10.8% [at 16.9 µM] (inactive)
10,CC[C@H](C)[C@H](NC(=O)[C@H](Cc1ccc(O)cc1)NC(=O)[C@@H](N)C(C)C)C(=O)N[C@@H](Cc1cnc[nH]1)C(=O)N1CCC[C@H]1C(=O)N[C@@H](Cc1ccccc1)C(=O)O,0.0903% [at 5.59 µM] (inactive)
11,CC1C(=O)OCC2=CC[N+]3([O-])CCC(OC(=O)C(C)(O)C1(C)O)C23 (stereo unspecified),0.547% (inactive)
12,C[C@@H]1O[C@@H](O[C@H]2[C@H](OC(=O)[C@]34CCC(C)(C)C[C@H]3C3=CCC5[C@@]6(C)C[C@H](O)[C@H](O[C@@H]7O[C@H](CO)[C@@H](O[C@H]8OC[C@](O)(CO)[C@H]8O)[C@H](O)[C@H]7O)[C@@](C)(CO)C6[C@H](O)C[C@@]5(C)[C@]3(C)C[C@H]4O)OC[C@H](O)[C@@H]2O)[C@H](O)[C@H](O)[C@H]1O[C@@H]1OC[C@@H](O)[C@H](O[C@@H]2OC[C@](O)(CO)[C@H]2O)[C@H]1O (stereo partly specified),8.6% [at 11.2 µM] (inactive)
13,O=C(Nc1ccn(Cc2c(F)cccc2C(F)(F)F)n1)c1c(F)cccc1F,-3.74% [at 16.9 µM] (inactive)
14,CC1CCC2(NC1)OC1CC3C4CC=C5CC(O[C@@H]6O[C@H](CO)[C@@H](O[C@@H]7O[C@@H](C)[C@H](O)[C@@H](O)[C@H]7O)[C@H](O)[C@H]6O[C@@H]6O[C@@H](C)[C@H](O)[C@@H](O)[C@H]6O)CCC5(C)C4CCC3(C)C1C2C (stereo partly specified),7.01% [at 16.9 µM] (inactive)
15,CCC(C)C(=O)OC1CC(O)C23C4OCC5(C(O)CC2C1(C)C(O)O4)C3C(=O)CC1(C)C(c2ccoc2)CC2OC215 (stereo unspecified),-0.163% [at 28 µM] (inactive)
16,C=C[C@H]1[C@H](O[C@@H]2O[C@H](CO)[C@@H](O)[C@H](O)[C@H]2O)OC=C(C(=O)OC)[C@H]1C[C@@H]1N[C@H](C(=O)O)Cc2c1[nH]c1ccccc21,-7.85% [at 28 µM] (inactive)
17,CC(=O)O[C@H]1C[C@@](O)(C(C)C)C2[C@@H](OC(=O)c3ccc(O)cc3)C[C@@]3(C)O[C@H]3C[C@]21C (stereo partly specified),-5.42% [at 28 µM] (inactive)
18,C=C(C)[C@H]1CC[C@]2(C(=O)O)CC[C@]3(C)C(CCC4[C@@]5(C)CCC(=O)C(C)(C)C5CC[C@]43C)C12 (stereo partly specified),-8.67% [at 28 µM] (inactive)
19,C[C@@H]1C(=O)O[C@H]2[C@H]1CC[C@@]1(C)C(=O)C=C[C@@](C)(O)[C@H]21,-0.153% (inactive)
20,CC(=O)O[C@H]1C[C@H](OC(C)=O)[C@]2(C)[C@H](CC[C@@]34O[C@@H]3C3=C(C)C(=O)O[C@@H]3C[C@H]42)C1(C)C,-1.76% [at 28 µM] (inactive)

row,Structure (SMILES),"activity change, negative = inhibition"
1,C=C1CCC2C(C)(C)CCCC2(C)C1CC/C(C)=C\CO (stereo unspecified),-2.18% (inactive)
2,CC(O)/C=C/C1(O)C(C)C(O)C(O[C@@H]2O[C@H](CO)[C@@H](O)[C@H](O)[C@H]2O)CC1(C)C (stereo partly specified),-2.74% [at 28 µM] (inactive)
3,CC(=O)O[C@H]1[C@H](OC(=O)C(C)C)[C@]2(C)OC3(CC[C@]2(C)[C@H]2CCC[C@]4(CO4)[C@]12C)COC(=O)C3 (stereo partly specified),4.77% [at 28 µM] (inactive)
4,COc1c2c(nc3occc13)C(CC=C(C)C)(OC)C(O)CC2 (stereo unspecified),5.24% (inactive)
5,Nc1ccc(S(=O)(=O)Nc2nccs2)cc1,-1.26% (inactive)
6,O=C(CCCN1CCN(c2ccc(F)cc2)CC1)NC1c2ccccc2CSc2ccccc21 (stereo unspecified),-0.24% (inactive)
7,COc1cc(O)cc(/C=C/c2cccc(O)c2)c1,-2.93% (inactive)
8,C[C@H]1CC[C@H]2[C@@H](C=C[C@@](C)(O)[C@]2(C)C(=O)CCO)C1,-9.18% (inactive)
9,COC(=O)[C@@H](NC(=O)[C@H](CC(C)C)NC(=O)N(Cc1ccccc1)C[C@@H](O)[C@H](Cc1ccccc1)NC(=O)OC(C)(C)C)C(C)C,-10% [at 11.2 µM] (inactive)
10,C=C1CCC2C(C)(C(=O)O)CC(O)CC2(C)C1CC/C(C)=C/C(=O)O (stereo unspecified),-10.9% (inactive)
11,C=C1CC[C@@H]2[C@](C)(CO)[C@H](O)CC[C@@]2(C)[C@@H]1C/C=C1/C(=O)OCC1O (stereo partly specified),6.35% (inactive)
12,C[C@H]1CC(=O)Nc2cccc(-c3cnn(C(C)(C)C)c3)c2N1,7.54% (inactive)
13,C[C@@H]1O[C@@H](O[C@H]2[C@H](OC(=O)[C@]34CCC(C)(C)C[C@H]3C3=CCC5[C@@]6(C)C[C@H](O)[C@H](O[C@@H]7O[C@H](CO)[C@@H](O)[C@H](O)[C@H]7O)[C@@](C)(CO)C6[C@H](O)C[C@@]5(C)[C@]3(C)CC4)OC[C@H](O)[C@@H]2O)[C@H](O)[C@H](O)[C@H]1O[C@@H]1OC[C@@H](O)[C@H](O[C@@H]2OC[C@](O)(CO)[C@H]2O)[C@H]1O (stereo partly specified),8.31% [at 11.2 µM] (inactive)
14,CC1(C)CC[C@]2(C(=O)O)CC[C@]3(C)C(=CCC4[C@@]5(C)CC[C@H](O)C(C)(C)C5CC[C@]43C)C2C1 (stereo partly specified),7.3% [at 28 µM] (inactive)
15,C=C(C)[C@@H]1CC[C@]2(C)CC[C@]3(C)C(CCC4[C@@]5(C)CC[C@H](O)C(C)(C)C5CC[C@]43C)C12 (stereo partly specified),13.8% [at 28 µM] (inactive)
16,CO[C@H]1C[C@@H]2CC[C@@H](C)[C@@](O)(O2)C(=O)C(=O)N2CCCC[C@H]2C(=O)O[C@H]([C@H](C)C[C@H]2CC[C@@H](OP(C)(C)=O)[C@H](OC)C2)CC(=O)[C@H](C)/C=C(\C)[C@@H](O)[C@@H](OC)C(=O)[C@H](C)C[C@H](C)/C=C/C=C/C=C/1C,0.523% (inactive)
17,C=C1CCC2C(C)(C)CCC[C@]2(C)[C@H]1C/C=C(\CO)C(=O)C(=O)O (stereo partly specified),2.96% (inactive)
18,C=C1C(=O)OC2C=C(C)CC/C=C(\CO)CC(O)C12 (stereo unspecified),-3.61% (inactive)
19,CC[C@H](C)/C=C(C)/C=C/C1=CC2=CC(=O)[C@]3(C)OC(=O)[C@@H](C(C)=O)[C@@H]3C2=CO1,-14.4% (inactive)
20,CC(C)C[C@H](CC(=O)NO)C(=O)N[C@@H](Cc1ccc2ccccc2c1)C(=O)N[C@@H](C)C(=O)NCCN,5.65% (inactive)
